Holding throughout (assay): DAPPL (digital affinity profiling via proximity ligation, sequencing); 10 mM Tris-HCl pH 7.5, 50 mM NaCl, 1 mM DTT, 4% glycerol, room temperature, 30 min; GST-TFs on glutathione beads, 16-mer random dsDNA library, 0.1% formaldehyde crosslink after washing; high values mean tight binding
What all share (conditions): protein: recombinant; tags: N-terminal GST; dsDNA, one strand shown

One test concerns the target T1, FLI1 (Homo sapiens, UniProt Q01543 1-452).
T1 sequence: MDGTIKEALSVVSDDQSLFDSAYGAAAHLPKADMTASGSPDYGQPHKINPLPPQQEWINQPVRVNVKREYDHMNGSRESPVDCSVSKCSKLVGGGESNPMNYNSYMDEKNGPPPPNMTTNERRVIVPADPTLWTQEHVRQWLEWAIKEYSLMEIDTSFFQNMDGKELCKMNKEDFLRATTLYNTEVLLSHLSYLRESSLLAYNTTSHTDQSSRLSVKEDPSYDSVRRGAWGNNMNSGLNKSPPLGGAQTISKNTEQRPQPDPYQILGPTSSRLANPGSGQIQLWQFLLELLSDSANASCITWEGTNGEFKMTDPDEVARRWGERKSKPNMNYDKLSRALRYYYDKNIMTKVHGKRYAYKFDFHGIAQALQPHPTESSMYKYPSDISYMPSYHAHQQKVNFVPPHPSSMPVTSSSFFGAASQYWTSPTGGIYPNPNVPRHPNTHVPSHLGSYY
The method, boiled down:
(§1)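 Pools of DNA-barcoded human transcription factors, expressed in yeast as GST fusions on glutathione beads and combined with a tag-only sample, were incubated with 200 nmole of a 16-mer random double-stranded DNA library. Incubation took 30 min at room temperature in Tris/NaCl/DTT/glycerol buffer and was followed by washing, 0.1% formaldehyde crosslinking, proximity ligation (BsaI/T4 ligase, 1 h, 37 °C), PCR amplification and sequencing on an Illumina NextSeq500. Binding signal is the ratio of a hexamer's read frequency for a factor to its frequency for the tag-only sample.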

The target in another test is T2, ELK1 (Homo sapiens, UniProt P19419 1-428).
T2 sequence: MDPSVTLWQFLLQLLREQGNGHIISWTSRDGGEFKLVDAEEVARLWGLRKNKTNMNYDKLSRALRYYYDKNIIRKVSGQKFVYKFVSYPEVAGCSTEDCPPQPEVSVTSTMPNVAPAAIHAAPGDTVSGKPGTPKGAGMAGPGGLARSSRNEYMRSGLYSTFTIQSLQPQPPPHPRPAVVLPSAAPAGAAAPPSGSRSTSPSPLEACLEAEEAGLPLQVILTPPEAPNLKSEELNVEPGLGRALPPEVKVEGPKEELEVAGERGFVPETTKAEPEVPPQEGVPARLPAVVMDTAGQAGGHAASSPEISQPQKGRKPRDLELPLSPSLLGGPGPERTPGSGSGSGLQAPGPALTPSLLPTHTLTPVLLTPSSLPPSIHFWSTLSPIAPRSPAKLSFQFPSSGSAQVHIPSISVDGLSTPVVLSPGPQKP
The method, boiled down: as §1

For another test, the target named is T3, GABPA (Homo sapiens, UniProt Q06546 1-454).
T3 sequence: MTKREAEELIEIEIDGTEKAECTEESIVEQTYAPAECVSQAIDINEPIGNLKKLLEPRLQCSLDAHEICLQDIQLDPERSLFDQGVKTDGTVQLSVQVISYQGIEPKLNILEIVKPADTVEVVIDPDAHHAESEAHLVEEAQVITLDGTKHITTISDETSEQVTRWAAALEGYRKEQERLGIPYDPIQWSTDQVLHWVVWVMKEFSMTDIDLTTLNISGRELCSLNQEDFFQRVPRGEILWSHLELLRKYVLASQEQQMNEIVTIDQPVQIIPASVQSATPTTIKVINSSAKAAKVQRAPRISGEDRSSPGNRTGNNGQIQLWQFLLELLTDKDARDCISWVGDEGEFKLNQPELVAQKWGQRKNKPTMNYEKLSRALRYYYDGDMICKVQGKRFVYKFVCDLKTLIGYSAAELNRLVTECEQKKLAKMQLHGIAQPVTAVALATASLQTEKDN
An outline of the steps:
as §1

The target in another test is T4, ERG (Homo sapiens, UniProt P11308 1-479).
T4 sequence: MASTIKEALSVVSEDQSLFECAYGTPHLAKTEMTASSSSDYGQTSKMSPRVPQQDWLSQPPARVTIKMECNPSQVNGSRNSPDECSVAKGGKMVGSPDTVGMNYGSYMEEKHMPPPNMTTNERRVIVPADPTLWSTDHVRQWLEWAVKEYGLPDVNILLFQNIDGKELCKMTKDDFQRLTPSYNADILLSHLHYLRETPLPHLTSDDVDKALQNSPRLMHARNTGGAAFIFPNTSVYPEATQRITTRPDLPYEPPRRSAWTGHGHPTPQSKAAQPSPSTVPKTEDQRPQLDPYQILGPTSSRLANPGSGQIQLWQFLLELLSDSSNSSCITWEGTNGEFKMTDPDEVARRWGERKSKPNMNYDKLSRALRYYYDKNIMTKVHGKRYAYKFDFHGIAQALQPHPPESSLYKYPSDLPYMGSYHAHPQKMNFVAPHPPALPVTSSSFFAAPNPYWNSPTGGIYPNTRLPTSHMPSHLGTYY
The method, boiled down: as §1

A further test deals with ELF1 (Homo sapiens, UniProt P32519 1-619). The method, boiled down:
as §1

The target in the next test is T5, EHF (Homo sapiens, UniProt Q9NZC4 1-300).
T5 sequence: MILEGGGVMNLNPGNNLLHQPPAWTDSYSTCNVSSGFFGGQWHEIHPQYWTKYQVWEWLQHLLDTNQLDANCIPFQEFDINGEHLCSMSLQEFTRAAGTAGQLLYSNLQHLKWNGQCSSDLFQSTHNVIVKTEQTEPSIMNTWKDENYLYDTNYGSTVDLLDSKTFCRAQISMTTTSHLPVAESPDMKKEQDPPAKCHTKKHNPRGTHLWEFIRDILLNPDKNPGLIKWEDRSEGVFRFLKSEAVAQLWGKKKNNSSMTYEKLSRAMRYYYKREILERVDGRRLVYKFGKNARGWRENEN
The method, boiled down: as §1

The next test has as its target SPI1 (Homo sapiens, UniProt P17947 1-270). An outline of the steps:
as §1

The target in a further test is SPIB (Homo sapiens, UniProt Q01892 1-262). The method, boiled down:
as §1

In another test the target is T6, FEV (Homo sapiens, UniProt Q99581 1-238).
T6 sequence: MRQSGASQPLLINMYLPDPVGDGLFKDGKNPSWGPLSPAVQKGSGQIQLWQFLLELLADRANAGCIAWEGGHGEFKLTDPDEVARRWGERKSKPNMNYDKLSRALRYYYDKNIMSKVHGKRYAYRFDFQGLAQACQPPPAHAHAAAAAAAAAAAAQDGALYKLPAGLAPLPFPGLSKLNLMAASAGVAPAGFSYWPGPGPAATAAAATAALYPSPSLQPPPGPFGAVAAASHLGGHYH
An outline of the steps:
as §1

A further test has as its target ETV5 (Homo sapiens, UniProt P41161 1-510). An outline of the steps:
as §1

The next test deals with T7, SPIC (Homo sapiens, UniProt Q8N5J4 1-248).
T7 sequence: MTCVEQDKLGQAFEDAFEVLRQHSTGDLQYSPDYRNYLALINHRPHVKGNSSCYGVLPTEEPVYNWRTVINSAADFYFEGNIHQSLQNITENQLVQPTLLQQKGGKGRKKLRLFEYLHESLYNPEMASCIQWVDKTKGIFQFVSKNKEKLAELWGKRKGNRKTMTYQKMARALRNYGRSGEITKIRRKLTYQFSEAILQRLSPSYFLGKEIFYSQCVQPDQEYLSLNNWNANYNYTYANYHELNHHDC
The method, boiled down: as §1

The target of the next test is ELF4 (Homo sapiens, UniProt Q99607 1-663). An outline of the steps: as §1
The target of another test is ETV1 (Homo sapiens, UniProt P50549 1-477). The method, boiled down: as §1
Another test deals with T8, ERF (Homo sapiens, UniProt P50548 1-548).
T8 sequence: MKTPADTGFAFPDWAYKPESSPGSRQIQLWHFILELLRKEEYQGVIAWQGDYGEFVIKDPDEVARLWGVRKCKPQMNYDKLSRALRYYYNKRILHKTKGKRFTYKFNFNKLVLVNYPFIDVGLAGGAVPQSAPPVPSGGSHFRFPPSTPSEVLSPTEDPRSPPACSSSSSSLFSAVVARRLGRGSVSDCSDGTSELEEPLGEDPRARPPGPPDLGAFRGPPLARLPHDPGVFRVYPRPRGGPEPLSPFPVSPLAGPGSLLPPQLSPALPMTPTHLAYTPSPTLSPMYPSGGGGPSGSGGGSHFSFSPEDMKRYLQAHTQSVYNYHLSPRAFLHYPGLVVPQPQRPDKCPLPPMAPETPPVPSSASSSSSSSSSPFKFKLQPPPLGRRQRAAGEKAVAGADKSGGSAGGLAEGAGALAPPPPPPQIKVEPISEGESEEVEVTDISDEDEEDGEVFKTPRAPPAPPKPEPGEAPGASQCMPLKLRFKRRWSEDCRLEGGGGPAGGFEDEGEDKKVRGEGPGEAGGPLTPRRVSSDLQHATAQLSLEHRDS
The method, boiled down:
as §1

A further test addresses T9, ETV3L (Homo sapiens, UniProt Q6ZN32 1-361).
T9 sequence: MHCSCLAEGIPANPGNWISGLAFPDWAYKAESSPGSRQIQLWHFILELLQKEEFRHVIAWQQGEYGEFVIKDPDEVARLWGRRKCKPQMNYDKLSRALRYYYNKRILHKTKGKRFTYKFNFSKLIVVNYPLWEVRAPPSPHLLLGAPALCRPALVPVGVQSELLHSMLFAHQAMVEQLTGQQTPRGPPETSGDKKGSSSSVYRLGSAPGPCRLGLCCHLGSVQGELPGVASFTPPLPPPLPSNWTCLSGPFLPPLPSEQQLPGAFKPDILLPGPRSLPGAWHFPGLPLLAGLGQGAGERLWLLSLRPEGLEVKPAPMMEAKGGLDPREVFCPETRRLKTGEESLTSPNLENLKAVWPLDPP
The method, boiled down:
as §1

The next test addresses T10, ETS2 (Homo sapiens, UniProt P15036 1-469).
T10 sequence: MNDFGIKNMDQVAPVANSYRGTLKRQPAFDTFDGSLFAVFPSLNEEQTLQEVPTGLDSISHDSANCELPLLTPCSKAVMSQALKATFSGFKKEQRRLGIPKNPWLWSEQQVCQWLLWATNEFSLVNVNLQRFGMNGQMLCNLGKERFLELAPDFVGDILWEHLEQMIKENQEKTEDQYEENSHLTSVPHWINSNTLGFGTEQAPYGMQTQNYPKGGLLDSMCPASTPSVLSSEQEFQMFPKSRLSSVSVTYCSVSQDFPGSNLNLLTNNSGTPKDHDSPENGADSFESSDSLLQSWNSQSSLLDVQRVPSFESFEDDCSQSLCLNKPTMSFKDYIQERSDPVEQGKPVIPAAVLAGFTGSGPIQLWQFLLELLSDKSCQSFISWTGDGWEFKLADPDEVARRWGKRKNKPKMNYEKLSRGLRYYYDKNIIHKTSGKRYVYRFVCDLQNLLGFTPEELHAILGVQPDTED
An outline of the steps:
as §1

Another test addresses T11, SPDEF (Homo sapiens, UniProt O95238 1-335).
T11 sequence: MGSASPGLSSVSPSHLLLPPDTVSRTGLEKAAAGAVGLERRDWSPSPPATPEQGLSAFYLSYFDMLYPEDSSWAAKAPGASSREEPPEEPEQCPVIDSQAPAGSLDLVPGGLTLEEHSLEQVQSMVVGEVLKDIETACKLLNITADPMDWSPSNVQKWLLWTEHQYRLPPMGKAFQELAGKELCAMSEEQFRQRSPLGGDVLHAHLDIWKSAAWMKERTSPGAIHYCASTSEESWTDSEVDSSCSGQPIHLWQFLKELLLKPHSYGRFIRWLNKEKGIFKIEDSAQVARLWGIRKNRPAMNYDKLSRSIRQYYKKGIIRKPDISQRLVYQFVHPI
The method, boiled down:
as §1

The next test has as its target T12, ELF5 (Homo sapiens, UniProt Q9UKW6-2 1-255).
T12 sequence: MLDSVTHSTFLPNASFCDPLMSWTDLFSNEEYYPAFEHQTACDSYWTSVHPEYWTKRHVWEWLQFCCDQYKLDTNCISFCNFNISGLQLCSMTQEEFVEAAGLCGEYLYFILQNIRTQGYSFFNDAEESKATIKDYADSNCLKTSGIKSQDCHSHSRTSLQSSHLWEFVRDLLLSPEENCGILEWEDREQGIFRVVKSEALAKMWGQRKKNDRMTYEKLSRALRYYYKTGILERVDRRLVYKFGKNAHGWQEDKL
The method, boiled down: as §1

The next test addresses T13, ETV3 (Homo sapiens, UniProt P41162-2 1-143).
T13 sequence: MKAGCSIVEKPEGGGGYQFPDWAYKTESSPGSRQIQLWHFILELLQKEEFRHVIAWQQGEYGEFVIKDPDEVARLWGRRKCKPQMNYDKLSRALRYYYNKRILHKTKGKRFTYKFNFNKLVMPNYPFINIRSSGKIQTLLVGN
The method, boiled down:
as §1

The next test has as its target ETV6 (Homo sapiens, UniProt P41212 1-452). An outline of the steps:
as §1

Sequence of ETV5 (P41161 whole entry): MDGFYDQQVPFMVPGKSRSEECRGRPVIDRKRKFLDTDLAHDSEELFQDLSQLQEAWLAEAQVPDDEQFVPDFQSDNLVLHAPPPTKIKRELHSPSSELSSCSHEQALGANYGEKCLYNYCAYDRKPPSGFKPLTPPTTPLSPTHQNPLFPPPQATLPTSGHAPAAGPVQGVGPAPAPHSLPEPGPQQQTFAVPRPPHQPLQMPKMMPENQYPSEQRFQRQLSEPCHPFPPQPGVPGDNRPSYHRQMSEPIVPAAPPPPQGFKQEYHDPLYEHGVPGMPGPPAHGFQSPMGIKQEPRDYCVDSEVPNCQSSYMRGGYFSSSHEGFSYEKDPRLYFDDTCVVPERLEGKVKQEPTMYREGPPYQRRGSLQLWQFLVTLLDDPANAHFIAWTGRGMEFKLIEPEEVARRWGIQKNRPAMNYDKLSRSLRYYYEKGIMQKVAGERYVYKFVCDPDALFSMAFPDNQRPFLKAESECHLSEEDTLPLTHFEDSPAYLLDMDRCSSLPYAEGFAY
Sequence of ETV6 (P41212 whole entry): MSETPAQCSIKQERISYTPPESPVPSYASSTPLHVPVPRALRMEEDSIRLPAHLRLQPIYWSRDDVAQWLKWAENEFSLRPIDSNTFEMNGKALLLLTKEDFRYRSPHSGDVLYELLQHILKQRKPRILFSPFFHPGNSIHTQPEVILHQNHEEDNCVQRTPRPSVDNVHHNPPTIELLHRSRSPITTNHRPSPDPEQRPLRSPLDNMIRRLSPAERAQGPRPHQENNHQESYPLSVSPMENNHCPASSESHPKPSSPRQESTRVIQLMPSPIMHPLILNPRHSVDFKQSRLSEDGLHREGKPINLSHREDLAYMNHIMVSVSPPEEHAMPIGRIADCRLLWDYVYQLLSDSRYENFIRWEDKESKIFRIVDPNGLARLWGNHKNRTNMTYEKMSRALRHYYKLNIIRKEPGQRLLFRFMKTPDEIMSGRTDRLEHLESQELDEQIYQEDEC
Sequence of ELF1 (P32519 whole entry): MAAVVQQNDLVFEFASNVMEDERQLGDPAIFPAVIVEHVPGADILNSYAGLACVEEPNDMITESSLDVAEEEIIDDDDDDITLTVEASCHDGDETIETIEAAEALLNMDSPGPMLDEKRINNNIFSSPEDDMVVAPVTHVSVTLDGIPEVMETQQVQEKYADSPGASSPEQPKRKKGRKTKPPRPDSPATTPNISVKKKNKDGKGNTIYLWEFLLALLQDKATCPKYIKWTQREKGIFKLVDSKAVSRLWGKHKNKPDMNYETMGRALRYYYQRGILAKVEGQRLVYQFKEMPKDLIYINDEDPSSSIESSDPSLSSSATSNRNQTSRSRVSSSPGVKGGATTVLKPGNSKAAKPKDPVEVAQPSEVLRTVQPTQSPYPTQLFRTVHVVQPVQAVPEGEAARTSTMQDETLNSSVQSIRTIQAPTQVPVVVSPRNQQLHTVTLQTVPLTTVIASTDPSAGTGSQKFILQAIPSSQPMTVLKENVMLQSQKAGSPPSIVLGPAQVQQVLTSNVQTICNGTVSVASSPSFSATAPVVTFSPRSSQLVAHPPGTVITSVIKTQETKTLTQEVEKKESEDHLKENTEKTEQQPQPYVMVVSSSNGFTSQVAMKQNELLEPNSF
Sequence of ELF4 (Q99607 whole entry): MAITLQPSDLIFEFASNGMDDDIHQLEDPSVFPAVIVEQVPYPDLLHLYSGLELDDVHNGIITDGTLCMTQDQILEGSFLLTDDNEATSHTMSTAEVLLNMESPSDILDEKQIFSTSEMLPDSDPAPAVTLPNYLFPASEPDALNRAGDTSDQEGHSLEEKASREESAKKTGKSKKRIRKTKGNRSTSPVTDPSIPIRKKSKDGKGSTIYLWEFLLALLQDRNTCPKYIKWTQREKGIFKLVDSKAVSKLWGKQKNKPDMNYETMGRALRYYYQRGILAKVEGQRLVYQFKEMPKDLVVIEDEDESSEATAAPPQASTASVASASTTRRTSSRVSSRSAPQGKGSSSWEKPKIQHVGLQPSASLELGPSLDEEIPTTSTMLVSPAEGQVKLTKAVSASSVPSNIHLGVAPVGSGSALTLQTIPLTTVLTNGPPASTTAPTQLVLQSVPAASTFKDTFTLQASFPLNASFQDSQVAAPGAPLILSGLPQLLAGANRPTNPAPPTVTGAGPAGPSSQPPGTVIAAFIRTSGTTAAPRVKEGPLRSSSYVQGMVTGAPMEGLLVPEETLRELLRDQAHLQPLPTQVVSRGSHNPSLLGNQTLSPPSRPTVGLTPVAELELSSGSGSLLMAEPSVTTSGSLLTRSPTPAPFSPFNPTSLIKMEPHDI
Sequence of ETV1 (P50549 whole entry): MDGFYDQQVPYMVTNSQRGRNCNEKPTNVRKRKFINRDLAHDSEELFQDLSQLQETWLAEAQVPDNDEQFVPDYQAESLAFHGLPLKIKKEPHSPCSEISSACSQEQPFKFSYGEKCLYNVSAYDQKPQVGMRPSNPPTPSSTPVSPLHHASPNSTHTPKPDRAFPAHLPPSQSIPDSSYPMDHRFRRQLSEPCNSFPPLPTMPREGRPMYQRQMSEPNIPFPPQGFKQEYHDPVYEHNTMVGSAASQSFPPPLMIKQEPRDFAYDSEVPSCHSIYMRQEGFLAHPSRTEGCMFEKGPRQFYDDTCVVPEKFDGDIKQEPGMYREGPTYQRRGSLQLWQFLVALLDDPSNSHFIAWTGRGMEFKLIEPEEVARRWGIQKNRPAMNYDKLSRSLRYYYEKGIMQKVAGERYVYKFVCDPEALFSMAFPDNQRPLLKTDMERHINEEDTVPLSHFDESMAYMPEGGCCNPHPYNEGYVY
Sequence of SPIB (Q01892 whole entry): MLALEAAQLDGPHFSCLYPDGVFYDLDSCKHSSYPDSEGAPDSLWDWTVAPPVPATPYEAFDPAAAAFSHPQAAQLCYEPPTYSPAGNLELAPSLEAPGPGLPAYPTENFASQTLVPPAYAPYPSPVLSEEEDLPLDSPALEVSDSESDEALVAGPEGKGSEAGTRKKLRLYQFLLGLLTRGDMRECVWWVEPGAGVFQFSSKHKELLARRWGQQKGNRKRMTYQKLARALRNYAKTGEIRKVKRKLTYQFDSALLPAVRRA

With TTGGTC, the binding signal with FLI1 is 1.16 fold enrichment (6-mer frequency, TF over GST control); with ELK1 it was 1.17 fold enrichment (6-mer frequency, TF over GST control); with GABPA, 1.11 fold enrichment (6-mer frequency, TF over GST control); with ERG it was 1.06 fold enrichment (6-mer frequency, TF over GST control); in the test with ELF1, 1.15 fold enrichment (6-mer frequency, TF over GST control); in the test with EHF, 1.14 fold enrichment (6-mer frequency, TF over GST control). Besides, the binding signal was 1.08 fold enrichment (6-mer frequency, TF over GST control) with SPI1; 1.05 fold enrichment (6-mer frequency, TF over GST control) with SPIB; 1.04 fold enrichment (6-mer frequency, TF over GST control) with FEV; 1.1 fold enrichment (6-mer frequency, TF over GST control) with ETV5; 1.12 fold enrichment (6-mer frequency, TF over GST control) with SPIC; 1.13 fold enrichment (6-mer frequency, TF over GST control) in the test with ELF4. In addition, the binding signal with ETV1 was 1.17 fold enrichment (6-mer frequency, TF over GST control); in the test with ERF, 1.08 fold enrichment (6-mer frequency, TF over GST control); in the test with ETV3L, 1.08 fold enrichment (6-mer frequency, TF over GST control); with ETS2 it was 1.1 fold enrichment (6-mer frequency, TF over GST control); with SPDEF, 1.06 fold enrichment (6-mer frequency, TF over GST control); in the test with ELF5, 1.04 fold enrichment (6-mer frequency, TF over GST control). In addition, the binding signal in the test with ETV3 is 1.05 fold enrichment (6-mer frequency, TF over GST control); with ETV6, 1.06 fold enrichment (6-mer frequency, TF over GST control).
